# Experimental data from article PMC5540273 (PLoS ONE, 2017).
# What was measured:
# Conditions in all cases: concentration: 1 μM, replicates: in singlicate; n = 1
# [1] = test system: CDK2
# [2] = test system: CDK3
# [3] = test system: CDK4-cyclinD1
# [4] = test system: CDK4-cyclinD3
# [5] = test system: CDK4
# [6] = test system: CDK5
# [7] = test system: CDK7
# [8] = test system: CDK8
# [9] = test system: CDK9
# [10] = test system: CDKL1
# [11] = test system: CDKL2
# [12] = test system: CDKL3
# [13] = test system: CDKL5
# [14] = test system: CHEK1
# [15] = test system: CHEK2
# [16] = test system: CIT
# [17] = test system: CLK1
# [18] = test system: CLK2
# [19] = test system: CLK3
# [20] = test system: CLK4
# 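Also: KINOMEscan kinase panel screen.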
Compound,%Inh [1],%Inh [2],%Inh [3],%Inh [4],%Inh [5],%Inh [6],%Inh [7],%Inh [8],%Inh [9],%Inh [10],%Inh [11],%Inh [12],%Inh [13],%Inh [14],%Inh [15],%Inh [16],%Inh [17],%Inh [18],%Inh [19],%Inh [20]
CC(C)N1CCC(n2cnc(-c3ccc(F)cc3)c2-c2ccnc(N)n2)CC1 [SB-223132],0%,28%,0%,0%,10%,0%,0%,54%,0%,57%,13%,9%,0%,0%,0%,69%,5%,0%,10%,0%
CC(=O)Nc1n[nH]c2ncc(-c3ccccc3)cc12 [SB-548492],8%,12%,0%,1%,25%,11%,17%,0%,0%,30%,6%,0%,0%,0%,1%,4%,41%,19%,32%,27%
COc1ccc(Nc2nccc(N3CCC(NC(=O)Nc4ccc5c(c4)OCO5)C3)n2)cc1 (stereo not shown) [GSK1379745],73%,2%,42%,0%,32%,2%,0%,46%,0%,1%,8%,0%,0%,1%,0%,0%,15%,1%,9%,19%
CCC(CC)(CC)n1cnc2c(N)ncnc21 [SKF-97620],0%,3%,0%,0%,28%,5%,22%,30%,0%,13%,0%,0%,23%,0%,0%,13%,0%,0%,6%,16%
O=C(CCO)NCCn1ccc2ncnc(Nc3ccc(Oc4cccc(C(F)(F)F)c4)c(Cl)c3)c21,0%,0%,0%,0%,0%,0%,0%,6%,0%,15%,9%,0%,0%,0%,0%,0%,1%,0%,0%,5%
CSc1ccc(NC2=C(c3ccccc3Cl)C(=O)NC2=O)cc1 [SB-342411],10%,26%,61%,30%,0%,0%,43%,7%,0%,13%,14%,0%,0%,0%,0%,23%,74%,88%,43%,53%
O=C(NCCCN1CCCC1=O)c1cnc(NCc2cc(Cl)ccc2Cl)nc1NC1CCNCC1,0%,2%,0%,0%,0%,11%,33%,0%,0%,3%,0%,20%,0%,0%,6%,0%,0%,0%,0%,0%
Nc1n[nH]c2nnc(-c3ccccc3)cc12 [SB-517389],0%,20%,0%,22%,0%,0%,0%,0%,21%,0%,18%,69%,0%,10%,0%,29%,43%,32%,19%,19%
C[C@@H]1CCN(C(=O)CO)C[C@@H]1N(C)c1ncnc2[nH]ccc12,0%,0%,0%,0%,0%,4%,20%,0%,9%,12%,2%,0%,0%,0%,1%,0%,3%,6%,0%,0%
COc1ccc(NC(=O)c2ccc(-c3cc(-c4nnc(C)o4)ccc3C)cc2)cc1 [GW595885],0%,22%,14%,0%,0%,0%,0%,9%,0%,0%,13%,0%,0%,0%,0%,22%,17%,0%,94.8%,20%
CCc1nc(-c2cccc(C)c2)c(-c2ccnc(NC(=O)c3ccccc3)c2)s1,0%,0%,15%,6%,13%,21%,24%,1%,0%,0%,0%,0%,10%,0%,34%,42%,0%,0%,0%,16%
